Measured values as given in PubChem BioAssay (NCI).
Compounds without any hit were thinned out: in the full panel of roughly 83,000, 20% have a hit.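 A percent growth of 40 corresponds to 60% growth inhibition; 0 means no net growth; -100 means all cells died. Active threshold: below 10.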 Unmarked numbers belong to inactive results. Active and inactive are the calls of the source.

Legend:
Assay in all cases: NCI-60 one-dose screen, 48 h (100 = growth as untreated, 0 = no growth, -100 = all killed)
Settings in all cases: 10 µM unless noted
HCT-15 colon = system: HCT-15 colon
HT29 colon = system: HT29 colon
SNB-75 CNS = system: SNB-75 CNS
SNB-19 CNS = system: SNB-19 CNS
U251 CNS = system: U251 CNS
PC-3 prostate = system: PC-3 prostate
SK-MEL-5 melanoma = system: SK-MEL-5 melanoma
UACC-62 melanoma = system: UACC-62 melanoma
LOX IMVI melanoma = system: LOX IMVI melanoma
SK-MEL-28 melanoma = system: SK-MEL-28 melanoma
SK-MEL-2 melanoma = system: SK-MEL-2 melanoma
EKVX NSCLC = system: EKVX NSCLC
SN12C renal = system: SN12C renal
UO-31 renal = system: UO-31 renal
TK-10 renal = system: TK-10 renal
ACHN renal = system: ACHN renal
CAKI-1 renal = system: CAKI-1 renal
A498 renal = system: A498 renal
CCRF-CEM leukemia = system: CCRF-CEM leukemia
MOLT-4 leukemia = system: MOLT-4 leukemia

Row | Compound | growth (HCT-15 colon) | growth (HT29 colon) | growth (SNB-75 CNS) | growth (SNB-19 CNS) | growth (U251 CNS) | growth (PC-3 prostate) | growth (SK-MEL-5 melanoma) | growth (UACC-62 melanoma) | growth (LOX IMVI melanoma) | growth (SK-MEL-28 melanoma) | growth (SK-MEL-2 melanoma) | growth (EKVX NSCLC) | growth (SN12C renal) | growth (UO-31 renal) | growth (TK-10 renal) | growth (ACHN renal) | growth (CAKI-1 renal) | growth (A498 renal) | growth (CCRF-CEM leukemia) | growth (MOLT-4 leukemia)
1 | C=CCN(CCOC(=O)c1ccc([N+](=O)[O-])cc1)CCOC(=O)c1ccc([N+](=O)[O-])cc1 | 118% | 111% | 83.7% | 108% | 103% | 85.4% | 94.8% | 110% | 88.8% | 106% | 110% | 96.1% | 143% | 69.9% | 114% | 95% | 86.1% | 95.2% | 94.3% | 96.2%
2 | O=C(Nc1ccc(Br)cc1)Nc1ccccc1Cl | 87.1% | 95.3% | 77.8% | 117% | 91.9% | 83.9% | 101% | 56.5% | 81.3% | 107% | 92% | 70.9% | 84.7% | 58.9% | 125% | 84.4% | 55.2% | 86.9% | 94.8% | 63.9%
3 | CN1CCN(Cc2ccc(NC(=O)c3cncc(C#Cc4ncc5ccccn45)c3)cc2C(F)(F)F)CC1 | 19.2% | 5.13% (active) | 34.3% | 39% | -27.7% (active) | 21.9% | 52.3% | 51.7% | 25.7% | 8.57% (active) | -8.17% (active) | 43.9% | 24% | 5.98% (active) | 53.4% | 13.1% | 1.78% (active) | 11.4% | 8.69% (active) | 17.8%
4 | O=C(c1ccc(C(F)(F)F)c(Cl)c1)N(Cc1ccc(Cl)cc1)c1ccc(-c2cc(C(F)(F)F)[nH]n2)c(O)c1 | 7.04% (active) | 5.34% (active) | 10.3% | 26.2% | 4.18% (active) | 11.2% | -42.9% (active) | 14.5% | 4.7% (active) | 30.8% | -18.3% (active) | 0.0577% (active) | 14.6% | 5.66% (active) | 5.25% (active) | 3.03% (active) | 1.19% (active) | -21.4% (active) | 10.4% | 9.19% (active)
5 | COc1ccc(-n2nc(C(=O)NCC(=O)Nc3nc4cc(OC)ccc4s3)c3ccccc3c2=O)cc1 | 64.7% | -24.4% (active) | -65.9% (active) | 0.597% (active) | -39.8% (active) | 3.92% (active) | 48.9% | 31.2% | -32.4% (active) | 21.1% | -19.9% (active) | 30.4% | 41.7% | -0.0591% (active) | -41.9% (active) | -1.26% (active) | -27.5% (active) | -2.05% (active) | 92.7% | 58.5%
6 | Cc1ccc(N=CNN=C(N)N)cc1 | 100% | 105% | 96.8% | 105% | 97.2% | 107% | 105% | 89.8% | 113% | 106% | 114% | 117% | 99.3% | 76.6% | 118% | 102% | 97% | 99.2% | 101% | 95.4%
7 | COc1cc2c(cc1I)-c1c(cc(OC)c(OC)c1OC)CC[C@@H]2NC(C)=O | 9.35% (active) | 4.21% (active) | 27.7% | 28% | 17.3% | 27.2% | 2.44% (active) | 16.4% | 33.8% | 41.6% | 18.7% | 44.6% | 26.2% | 29.5% | 59% | 33.2% | 8.95% (active) | -30.6% (active) | 22.4% | 24.3%
8 | C#CC[C@@H]1C[C@]2(C)[C@H]3CC[C@@H]4[C@H]5C(C(=C)C)CC[C@]5(C(=O)NCCCN5CCN(CCCN)CC5)CC[C@@]4(C)[C@]3(C)CC[C@H]2C(C)(C)[C@H]1OC(C)=O (stereo not given in full) | -50.4% (active) | -68.7% (active) | -95.7% (active) | -8.5% (active) | -68.2% (active) | 8.53% (active) | 83.3% | -85.6% (active) | -85.3% (active) | -59.5% (active) | -18.1% (active) | 51.9% | -84.4% (active) | -95.3% (active) | -91.5% (active) | -97.8% (active) | -96.1% (active) | 98.6% | -29.6% (active) | -28.3% (active)
9 | CSCCC1NC(=O)C(C(C)=Nc2ccccc2)=C1O (stereo not given) | 117% | 108% | 88.6% | 116% | 111% | 92.7% | 112% | 101% | 105% | 110% | 129% | 101% | 101% | 93.4% | 133% | 113% | 89.3% | 102% | 106% | 119%
10 | CCN(CC)CCCCCCCNc1cc(OC)cc2c(C)ccnc12 | 76.8% | 52.5% | 82.9% | 96.3% | 86% | 51.4% | 85.3% | 91.3% | 56.6% | 105% | 109% | 86.7% | 81.6% | 38.2% | 110% | 87.7% | 94% | 63.2% | 83.7% | 72%
11 | C#CC[C@@H]1C[C@]2(C)[C@H]3CC=C4[C@H]5[C@@H](C)[C@H](C)CC[C@]5(C(=O)NCCCCN)CC[C@@]4(C)[C@]3(C)CC[C@H]2C(C)(C)[C@H]1OC(C)=O | 31.9% | 10.5% | 81.1% | 73.9% | 40.7% | 47.5% | 94.9% | 106% | 18.6% | 100% | 101% | 96% | 73.8% | 59.4% | 97.7% | 89.5% | 50.5% | 118% | 30% | 14.9%
12 | CN(C)c1ccc(C(c2ccccc2)c2ccc(N(C)C)cc2)cc1 | 99.7% | 90.4% | 108% | 96.9% | 77.7% | 90.7% | 106% | 98.3% | 90% | 107% | 89.1% | 102% | 92.6% | 62.1% | 122% | 97.9% | 93.1% | 107% | 99.2% | 85.7%
13 | C#CCNC(=S)N/N=C(\C)c1ccccn1 | 28.4% | 31.5% | 43.4% | 38.8% | 23.1% | 48.1% | -30.5% (active) | -5.96% (active) | 15.3% | 55.3% | 74.3% | 22.1% | 13.4% | -13.9% (active) | 50.9% | 15.7% | -13.6% (active) | 16.7% | 13.4% | 3.54% (active)
14 | COCCn1c(Nc2ccc(C(=O)NO)cc2)nc2ccccc21 | 74.9% | 44.1% | 22.1% | 69.6% | 61.4% | 69.5% | 47.4% | 25.8% | 73.6% | 61.3% | 39.6% | 56.5% | 66.3% | 50.3% | 26.7% | 57.1% | 47.3% | 84.2% | 48.5% | 33.4%
15 | O=C1c2ccccc2C2N1CCC1CCc3ccccc3N12 (stereo not given) | 94.5% | 100% | 94.3% | 96.2% | 89.7% | 76.3% | 98% | 82.2% | 100% | 109% | 99.7% | 104% | 94.8% | 55.1% | 108% | 99.3% | 88.4% | 75.5% | 105% | 101%
